CHT PAM – CHT positive allosteric modulators, primary screen, cell-based, membrane potential dye, choline EC20 | CHT-expressing cells; active compounds read high; LV-AA mutant CHT in HEK293 cells | B-score at 10 µM | 310,000 tested, 0.49% active | AID 488977, 2010;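 active = initial fluorescence not abnormally high and integrated response B-score, plate-corrected, over 3 SD above library mean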
Target sequence (Q9GZV3 whole entry, looked up): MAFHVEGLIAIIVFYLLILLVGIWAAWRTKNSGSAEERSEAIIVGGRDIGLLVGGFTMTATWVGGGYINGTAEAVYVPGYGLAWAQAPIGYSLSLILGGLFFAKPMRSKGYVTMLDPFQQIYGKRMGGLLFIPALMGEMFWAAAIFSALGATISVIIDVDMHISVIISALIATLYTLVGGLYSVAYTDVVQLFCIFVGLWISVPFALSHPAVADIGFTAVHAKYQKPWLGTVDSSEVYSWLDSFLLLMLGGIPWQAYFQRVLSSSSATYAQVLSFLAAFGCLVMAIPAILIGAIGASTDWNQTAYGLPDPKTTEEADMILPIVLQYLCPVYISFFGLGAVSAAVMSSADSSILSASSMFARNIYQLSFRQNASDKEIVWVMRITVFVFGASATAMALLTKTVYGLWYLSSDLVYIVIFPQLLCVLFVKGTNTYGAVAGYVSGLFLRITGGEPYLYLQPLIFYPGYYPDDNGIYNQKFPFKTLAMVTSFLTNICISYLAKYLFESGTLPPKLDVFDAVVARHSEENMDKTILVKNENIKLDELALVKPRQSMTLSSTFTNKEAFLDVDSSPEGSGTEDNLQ
CHT block – inhibitors of human choline transporter CHT; High affinity choline transporter 1 (Homo sapiens), Q9GZV3; CHT-expressing cells, membrane potential dye, choline response; active compounds read low; B-score at 10 µM; 310,000 tested, 0.86% active; AID 488975, 2010;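 active = B-score over 3 SD under the library average, and starting fluorescence ratio not unusually high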;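 also: choline stimulus applied at its EC90 after an EC20 pre-addition; B-score computed on integrated fluorescence ratio after choline addition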
TAG inh – inhibitors of triacylglycerol accumulation, primary screen, cell-based, uHTS, fluorescence, H9c2. H9c2 cells, Nile Red lipid (TAG) fluorescence; cells loaded with 200 µM oleic acid. inhibition, % at 12.5 µM. 230,000 tested, 0.66% active. AID 651582, 2012;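 active = pattern-corrected inhibition of lipid staining of at least 50% with the nuclear-stain viability signal not falling by more than 50%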
beta cell repl – inducers of MIN6 beta-cell proliferation, primary screen, ATP luminescence, uHTS; AID 2380, 2010; MIN6 cells proliferation, ATPlite luminescence, 48 h; cells starved in 0.2% serum; 100% = growth in 10% serum; proliferation, % at 10 µM; 330,000 tested, 0.29% active;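 active = compounds whose signal lies at least 3.5 SD above the mean of all wells on their plate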
CHT activ conf – CHT activators, confirmation, cell-based, membrane potential dye, duplicate; 2,500 tested, 91% active; CHT-expressing cells, membrane potential dye fluorescence (FDSS); % of choline EC20–EC90 response window; HEK293 expressing CHT LV-AA mutant; choline added at its EC20; shares compounds with CHT PAM; activation, % at 10 µM;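 active = primary screen active, with duplicate mean activation above negative control mean plus 3 SD, cut at about 11% in these data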
HEK293 MP dye – membrane potential response in parental HEK293 cells, counter-screen for CHT activator project, cell-based, membrane potential dye; shares compounds with CHT PAM; membrane potential dye fluorescence (FDSS); measured after EC20 choline addition; ratio readout change at 10 µM, hits read low; 2,500 tested, 62% active; AID 623908, 2012;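 active = duplicate-averaged ratio beyond 3 SD from buffer wells, up or down, though filed actives are nearly all decreases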
Each line names hits and unclear results; the compound was inactive in the other large screens (follow-up assays come after a bar, where shown). Hits are enriched below; roughly 1.7% of the tested compounds scored in any of these assays.

COCC(=O)n1nc(NCc2ccc(OC)cc2)nc1NCc1ccc(OC)cc1	none | CHT activ conf 10 | HEK293 MP dye inactive
CCn1nc([N+](=O)[O-])c(C(C#N)c2nc3ccccc3n2C)c(Cl)c1=O (centres undefined)	none (no result: TAG inh)
CCN(CC)CCCNC1=C(Cl)C(=O)c2ccccc2C1=O	none | CHT activ conf 61 | HEK293 MP dye -54
O=C(c1ccco1)n1c(=S)nc2ccccn21	none (no result: TAG inh) | CHT activ conf 34 | HEK293 MP dye -24
CCOC(=O)N1CCN(S(=O)(=O)c2ccc(C(=O)Nc3ccc4c(c3)C(=O)NC4=O)cc2)CC1	none (no result: TAG inh)
Cc1cc(OCC(=O)NC2CC(C)(C)NC(C)(C)C2)c2c(C)c(C)c(=O)oc2c1	CHT PAM 9.21 (no result: TAG inh) | CHT activ conf 49.0 | HEK293 MP dye -47.7
COc1ccc(OC)c(S(=O)(=O)Nc2cc3c(cc2N2CCCC2)n(C)c(=O)c(=O)n3C)c1	CHT PAM 7.23 (no result: TAG inh) | CHT activ conf 53.0 | HEK293 MP dye -59.8
CCOc1ccc(-c2nnc(-c3ccncc3)o2)cc1OCC	none (no result: TAG inh) | CHT activ conf 61 | HEK293 MP dye -49
CC(=O)N1CCN(C2=Nc3cccc4cccc2c34)CC1	CHT PAM 9.83 (no result: TAG inh) | CHT activ conf 51.7 | HEK293 MP dye -76.5
COc1ccc(-c2nnc(-c3cccnc3)o2)cc1OC	CHT PAM 7.5 (no result: TAG inh) | CHT activ conf 31 | HEK293 MP dye -32
CC(C)CC1NC(=O)c2cc3ccccc3cc2-n2c1nc1ccc(F)cc1c2=O (centres undefined)	none (no result: CHT PAM, CHT block, beta cell repl)
Cc1cc(NC(=O)CCC(=O)N(Cc2ccco2)C2(C(=O)NC3CCCCC3)CCCC(C)C2)no1 (centres undefined)	none (no result: TAG inh) | CHT activ conf 19 | HEK293 MP dye inactive
Cc1cc(/C=N\NC(=O)CC(=O)NC2CCCCC2)c(C)n1-c1cccc(Cl)c1Cl	CHT PAM 12 (no result: TAG inh) | CHT activ conf 23 | HEK293 MP dye inactive
Nc1ccc2c(c1)N1CCN=C1S2	none (no result: TAG inh) | CHT activ conf 54 | HEK293 MP dye -49
CC1NC(=O)c2cc3ccccc3cc2-n2c1nc1ccccc1c2=O (centres undefined)	none (no result: CHT PAM, CHT block, beta cell repl)
Cc1cccc(C)c1NC(=O)CNC(=O)c1cn(-c2ccccc2)nc1-c1ccccc1	none
Cc1ccc(N/C(N)=N/c2nc(CSc3nnc(N)s3)cc(=O)[nH]2)cc1	none | CHT activ conf inactive | HEK293 MP dye inactive
CCOc1ccc(-n2c(SCC(N)=O)nc3sc4c(c3c2=O)CCN(C)C4)cc1	none | CHT activ conf 38 | HEK293 MP dye -33
COc1cc(OC)cc(C(=O)NNC(=O)CCC(=O)c2cc(C)sc2C)c1	none (no result: CHT PAM, CHT block)
COc1cc(NC(=O)CN2C(=O)C(c3ccccc3)=NC23CCCCCC3)cc(OC)c1	CHT PAM 7.59 (no result: TAG inh) | CHT activ conf inactive | HEK293 MP dye inactive
CCCCn1c(-c2cccs2)nc2nc3ccccc3nc21	none
CCOc1cc(-c2noc(-c3cccnc3)n2)ccc1OC	none
NCCCC[C@H]1CN=C(N)N1CCC12CC3CC(CC(C3)C1)C2	CHT PAM 8.5 | CHT activ conf 54 | HEK293 MP dye -58
CS(=O)(=O)Nc1ccc2c(c1)[C@H]1C[C@H](CC(=O)NCc3cccc(F)c3)O[C@@H](CO)[C@H]1O2	none (no result: CHT PAM, CHT block, beta cell repl)
Cc1cc2[nH]c3c4ccccc4nc(C)c3c2cc1C	none (no result: CHT PAM, CHT block, beta cell repl)
CCc1ccc(S(=O)(=O)Nc2ccc(O)c3c(=O)cc(-c4ccccc4Cl)oc23)cc1	none
O=C(COC(=O)c1ccccc1NC(=O)c1ccccc1)c1cccc([N+](=O)[O-])c1	none (no result: TAG inh)
CCOc1ccc2[nH]c(C)c(CN3CCCCC3)c(=O)c2c1	CHT PAM 7.58 | CHT activ conf 46.6 | HEK293 MP dye -34.2
c1cc2c3c(cccc3c1)C(N1CCOCC1)=N2	CHT PAM 8.55 | CHT activ conf 56.2 | HEK293 MP dye -67.7
COc1cc2c(C(=O)NCCCOC(C)C)cn(CC(C)C)c(=O)c2cc1OC	none
CCOc1cc(N2CCOCC2)c(OCC)cc1NC(=O)COC(=O)/C=C/c1ccc(OC(F)F)cc1	none
Cc1c(OCC(=O)NCCCN2CCCC2=O)ccc2c3c(c(=O)oc12)CCC3	none (no result: TAG inh) | CHT activ conf 36 | HEK293 MP dye -30
Cn1c(CCN2CCCCC2)nc2cc([N+](=O)[O-])ccc21	CHT PAM 8.5 (no result: TAG inh) | CHT activ conf 58 | HEK293 MP dye -62
Cc1ccc(Cn2c(=N)c(S(=O)(=O)c3ccc(Br)cc3)cc3c(=O)n4ccccc4nc32)cc1	none (no result: TAG inh)
CC(C)NC(=O)Cn1cnc2c1c(=O)n(C)c(=O)n2C	none
OC[C@H]1O[C@@H](c2nc3ccc(-c4nc(-c5ccc(Br)cc5)no4)cc3[nH]2)C[C@@H]1O	none (no result: CHT PAM, CHT block, beta cell repl)
CCc1nnc(NC(=O)CSc2nnc3nc(C)cc(C)n23)s1	CHT PAM 8.5 (no result: TAG inh) | CHT activ conf 52 | HEK293 MP dye -61
CCOC(=O)c1cnc2ccc(C(=O)OC)cc2c1Nc1ccc(C(=O)O)cc1	CHT PAM 8.9 | CHT activ conf 63 | HEK293 MP dye -63
Cc1ccnc(SCc2cc(=O)c(OC(=O)c3ccccc3)co2)n1	none
Cn1c(=O)c(=O)n(C)c2cc(N3CCCCC3)c(NS(=O)(=O)c3ccc([N+](=O)[O-])cc3)cc21	CHT PAM 10.3 (no result: TAG inh) | CHT activ conf 51.6 | HEK293 MP dye -47.4
O=[N+]([O-])c1ccc(S(=O)(=O)Nc2ccc(-c3ccc(N4CCCC4)nn3)cc2)cc1	none | CHT activ conf 15.1 | HEK293 MP dye inactive
Cc1cc(OC(C)C(=O)NCCN2CCOCC2)c2c(C)c(C)c(=O)oc2c1 (centres undefined)	none (no result: TAG inh) | CHT activ conf 58 | HEK293 MP dye -56
O=C(CCS(=O)(=O)c1cccs1)Nc1ccc(C(=O)NC2CCN(Cc3ccccc3)CC2)cc1	none
Cc1csc2cc(-c3cccc([N+](=O)[O-])c3)c(-c3cccc([N+](=O)[O-])c3)c[n+]12	CHT PAM 9.3 (no result: TAG inh) | CHT activ conf 86 | HEK293 MP dye -87
CC1CN(C2=Nc3cccc4cccc2c34)CC(C)O1 (centres undefined)	none | CHT activ conf 57.6 | HEK293 MP dye -56.4
Oc1ccc(N2CCN(c3ccnc4cc(Cl)ccc34)CC2)cc1	none (no result: TAG inh)
CCOCCCNC(=O)C(NC(=O)Cc1cccs1)c1ccc(OC)cc1 (centres undefined)	none
Cc1ccc(OCC(=O)Nc2cccnc2Cl)cc1C	none (no result: TAG inh)
N#Cc1cc2c(=O)n3ccccc3nc2n(Cc2cccnc2)c1=O	CHT PAM 6.9 | CHT activ conf 48 | HEK293 MP dye -44
CC1CCC(C(C)C)C(OC(=O)Cn2c(-c3ccccc3)[n+](C)c3ccccc32)C1 (centres undefined)	none (no result: TAG inh)
Cc1cc(OCC(=O)NC2CC(C)(C)NC(C)(C)C2)c2c(C)cc(=O)oc2c1	none (no result: TAG inh) | CHT activ conf 65.5 | HEK293 MP dye -45
COc1cc(-c2cc3nc(NCCc4ccncc4)ccn3n2)cc(OC)c1OC	none (no result: CHT PAM, CHT block, beta cell repl)
CCOc1ccc(Br)cc1S(=O)(=O)Nc1cccc(S(=O)(=O)N(C)C)c1	none (no result: TAG inh)
CCOc1ccc(/C=C/C(=O)OCC(=O)NCCc2ccc(OCC)c(OCC)c2)cc1OC	none
